Drawing on PubChem BioAssay AID1159606 (Sanford-Burnham Center for Chemical Genomics, 2016), this text covers inhibition for 58 compounds.

Each structure is given as a SMILES string. Out of some 360,000 compounds screened, about 7,300 (2%) were called active. Rule as the data show it: active = inhibition above about 50%; inactive = the rest. For the sample, actives were picked, then their nearest neighbours and some compounds at random.

A short description of this assay: inhibitors of TWEAK-Fn14 signaling, primary screen, luciferase reporter cells, uHTS (AID 1159606). Particulars: TWEAK-stimulated Fn14 reporter cells, luciferase luminescence, 8 h; at 10 µM; stronger effect = higher value. In general terms: In a reporter assay the amount or activity of a reporter protein is the signal.
With `O=C(O)CSCc1ccc(C(=O)O)o1`, the inhibition (in general, the change of the read-out against control, counted positive when it falls) was -3.63% (inactive).
In the case of `O=C1NC(O)CCN1C1CC(O)C(CO)O1` (stereo not drawn), the inhibition is 2.05% (inactive).
Next, `O=C(CC1CCCCC1)NCc1ccc(F)cc1`: 7.42% (inactive).
In the case of `COc1ccc(S(=O)(=O)N2CCCCC2)cc1NC(=O)COc1ccccc1`, the inhibition is 22.4% (inactive).
Next, `Cc1ccc(-c2noc(CCC(=O)Nc3ccccc3N3CCN(C)CC3)n2)cc1`: 12.3% (inactive); `CCCCN(C(=O)C1=NN(c2cc(C)ccc2C)C(=O)CC1)c1c(N)n(CCC)c(=O)[nH]c1=O`: 4.67% (inactive).
Consider `Nc1nc(-c2sc3nc4c(cc3c2N)CCCC4)nc(N2CCOCC2)n1`, for which the inhibition was -10.3% (inactive).
Next, `Cc1noc(C)c1C(=O)NCC1COc2ccccc2O1` (stereo not drawn): -8.54% (inactive); `FC(F)(F)c1cc(C(F)(F)F)c2ccc(N3CCN(c4ccccc4)CC3)nc2n1`: -12.2% (inactive); `CCOc1c2ccc(C(=O)NCc3ccc(OC(F)(F)F)cc3)cc2nn1C`: -25.1% (inactive).
Next, `CC(=O)c1ccc(NC(=O)c2ccc3c(Cl)c4c(nc3c2)CCCC4)cc1`: 40.1% (inactive); `CCCCCN(C(=O)CCC(=O)OCCOc1ccc(OC)cc1)c1c(N)n(CCCC)c(=O)[nH]c1=O`: -5.75% (inactive); `CN(C(=O)c1ccccn1)c1nnc(-c2ccccn2)s1`: -1.91% (inactive).
Next, `FC(F)(F)c1ccc2nnc(-c3c(Cl)cccc3Cl)n2c1`: 0.93% (inactive).
On to `COC(=O)CSc1ncnc2c1cnn2-c1ccc(C)cc1C`, for which the inhibition is -11.2% (inactive).
For `Cc1ccc(-c2nc(C#N)c(NCCCn3ccnc3)o2)cc1` the value was -18.1% (inactive).
For `CC12CCC(=O)C=C1CCC1C2C(O)CC2(C)C1CCC2(O)C(O)CO` (stereo not drawn) the value was 8.15% (inactive); for `O=C(CCCCCn1c(=S)[nH]c2cc3c(cc2c1=O)OCO3)N1CCN(c2ccc(F)cc2)CC1`, -18.2% (inactive); for `COc1cccc(CNc2nc(NCc3ccccc3OC)nc3ccsc23)c1`, 63.1% (active).
Next, `CN(C)c1nc(=Nc2cccc(Cl)c2)ss1`: 5.73% (inactive); `CSc1nc(-c2ccco2)nn1C(=O)c1ccccc1Cl`: 51% (active).
Turning to `CCc1nc2c(OCC(N)=O)cccn2c1N(C)C(=O)c1ccc(OC)cc1`, the inhibition is -0.65% (inactive).
Next, `Cc1csc(=O)n1CCC(=O)OCC(=O)Nc1ccc(N2CCOCC2)cc1`: -8.76% (inactive).
Next, `O=S(=O)(c1ccccc1)N1CN(Cc2ccc(F)cc2)c2nc3ccccc3nc21`: 11% (inactive); `CCCc1nc(NCc2ccc3c(c2)OCO3)c2nnn(Cc3ccccc3Cl)c2n1`: -10.6% (inactive).
For `Cc1ccc(NS(=O)(=O)c2cc3c(cc2C)NC(=O)CO3)cc1` the value was 8.45% (inactive); for `CCOC(=O)[C@H]1Nc2ccc(Cl)cc2[C@@H]2[C@H]1C1CC(c3ccccc31)N2C(=O)OCc1ccccc1` (stereo partly drawn), -23.5% (inactive); for `CCOC(=O)C(=Cc1ccccc1OC)C(=O)OCC`, 81.9% (active).
As for `CC1=NN(/C(=N\c2nnc(C)s2)Nc2ccccc2)[C@H](c2ccc(C)cc2)S1`, the inhibition is -7.27% (inactive).
Consider `CN1CCC(N(C)S(=O)(=O)c2ccc(NC(=O)c3cccc(C#N)c3)cc2)CC1`, for which the inhibition was 5.91% (inactive).
For `Cc1cc(Cl)ccc1-c1nc(NCCN(C)C)nc2ccsc12` the value was -11.1% (inactive).
For `CC(=O)c1c(C)n(-c2ccc(N(C)C)cc2)c2ccc(OCC(N)=O)cc12`, the inhibition is 57.5% (active).
Next, `COc1ccccc1C(=O)NC(=S)Nc1ccc(N2CCOCC2)cc1`: -34.2% (inactive); `Cc1c(NC(=O)C(C)OC(=O)c2ccccc2O)c(=O)n(-c2ccccc2)n1C` (stereo not drawn): 2.88% (inactive).
For `COC(=O)c1[nH]c2ccc(Br)cc2c1NC(=O)Oc1ccccc1` the value was 5.94% (inactive); for `O=C(COc1cccc(F)c1)Oc1ccc(C(=O)c2ccccc2)cc1`, 10.4% (inactive); for `CCOc1cccc(/C=C/c2ccc3ccccc3n2)c1OC(C)=O`, 60% (active).
Next, `CCN(C(=O)Nc1cccc2ccccc12)c1ccccc1`: 11.9% (inactive); `COCCN(C(=O)C(C)C)c1nnc(-c2ccc(C(C)(C)C)cc2)s1`: -18% (inactive); `COc1ccc(-c2ccc3[nH]c4c(c3c2)CCN2C[C@H]3[C@H](C)ON(C)[C@H]3C[C@@H]42)cc1`: 76.2% (active).
With `OC(CN=c1sc2ccccc2n1CC(O)COc1ccccc1)COc1ccccc1` (stereo not drawn), the inhibition was 70.7% (active).
Next, `Cc1nc(N)nc(Cl)c1CCC1OCCO1`: -6.2% (inactive); `COc1ccc(NC(=O)C2Cc3c(-c4ccc5c(c4)OCO5)ccnc3O2)cn1` (stereo not drawn): 14.2% (inactive).
With `CCn1cc(CN2CCCC(CNS(=O)(=O)Cc3ccccc3)C2)cn1` (stereo not drawn), the inhibition is 1.85% (inactive).
For `CCCCN1C(=O)CC(N2CCOCC2)C1=O` (stereo not drawn) the value was -9.74% (inactive); for `CCOc1ccc(NC(=O)C2CCCN(C(=O)Nc3ccccc3)C2)cc1` (stereo not drawn), -2.21% (inactive); for `CCOc1ccc(NC(=O)CN(C)C(=O)CSc2ccccc2)cc1OCC`, 2.8% (inactive).
For `CC1CN(S(=O)(=O)c2ccc(C(=O)Nc3sccc3C(N)=O)cc2)CC(C)O1` (stereo not drawn) the value was -0.86% (inactive); for `Cc1c(NC(=O)c2coc(=O)c(Br)c2)c(=O)n(-c2ccccc2)n1C`, 65.9% (active); for `CC(C)c1ccc(/C=C2\NC(=O)NC2=O)cc1`, 18.4% (inactive).
`COc1cc(C(O)c2nc(-c3cnn(C)c3)cs2)ccc1F` (stereo not drawn): the inhibition is -2.28% (inactive).
Next, `CC1(C(=O)NS(=O)(=O)c2ccccc2)CCN1C(=O)C/C=C/c1ccccc1` (stereo not drawn): -7.09% (inactive); `CCCc1[nH]nc2c1C(C1CC=CCC1)C(C#N)=C(N)O2` (stereo not drawn): 53.8% (active).
For `Cc1ccc(CS(=O)(=O)c2ncc(Cl)c(C(=O)Nc3nnc(C)s3)n2)cc1` the value was 96.5% (active).
On to `C/C=C(/C)C(=O)OC1Cc2c(ccc3ccc(=O)oc23)OC1(C)C` (stereo not drawn), for which the inhibition was 94.7% (active).
For `COC(=O)Cc1[nH]n(-c2nc3ccccc3s2)c(=O)c1C(C)=Nc1ccc(OC)cc1` the value was 101% (active).
Next, `CCN(CCCNC(=O)CCn1c(=O)[nH]c2ccsc2c1=O)c1ccccc1`: -1.46% (inactive); `Cc1cc(C(=O)COC(=O)CCCN2C(=O)c3ccccc3C2=O)c(C)n1C`: 5.35% (inactive).
